aGal spleen mod: alpha-galactosidase A (human) modulation. human spleen homogenate, 4MU-alpha-Gal fluorescence, 40 min. Potency, µM (series often up to 80 µM), usual class: inhibitors. 0.008% of 240,000 active. AID 2107
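Human spleen homogenate (1 ug) as enzyme source, 4-methylumbelliferyl-alpha-D-galactopyranoside 1 mM final, citrate/phosphate pH 5.0 with 0.01% Tween-20. Compounds 40 min at 37C, NaOH/glycine stop; fluorescence Ex 365/Em 440, Hill-fit AC50.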
HTT aggregate: reduces HttQ103-GFP aggregates in PC12 cells; PC12 HttQ103-GFP aggregates, Acumen cytometry, 40 h; Potency, µM (top dose mostly 46.1 µM), hits mostly inhibitors; 1.1% of 220,000 active; further: nearly all actives have a fitted effect of over 60% in size
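Read-out: GFP aggregate count by laser scanning cytometer (488 nm excitation, 500-530 nm emission, 1–25 µm objects >6 SD above background). Cells: PC12, inducible HTTex1-Q103-GFP, 100 nM tebufenozide; compounds titrated.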
GLA inh pH 4.5: blocks human alpha-galactosidase A at pH 4.5; P06280; purified enzyme, 4-MU-alpha-Gal fluorescence, pH 4.5; activity change, negative = inhibition, % at 105 µM; 230,000 tested, under 10 active
Target sequence (P06280 whole entry, looked up): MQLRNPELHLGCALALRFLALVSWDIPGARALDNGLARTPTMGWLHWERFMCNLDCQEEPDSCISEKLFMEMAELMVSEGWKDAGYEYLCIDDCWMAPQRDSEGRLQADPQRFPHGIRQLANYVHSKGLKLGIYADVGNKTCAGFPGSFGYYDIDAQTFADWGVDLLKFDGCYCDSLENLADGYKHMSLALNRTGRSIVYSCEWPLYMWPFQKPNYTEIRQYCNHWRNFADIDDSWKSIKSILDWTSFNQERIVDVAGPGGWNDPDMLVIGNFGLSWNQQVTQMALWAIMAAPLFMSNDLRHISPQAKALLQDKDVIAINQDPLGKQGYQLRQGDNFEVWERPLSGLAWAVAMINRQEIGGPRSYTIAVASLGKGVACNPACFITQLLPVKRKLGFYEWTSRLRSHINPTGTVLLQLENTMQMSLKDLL
HTT ATP protect: protects HTT-Q103 PC12 cells, measured by ATP | PC12 HTT-Q103 induced, cytoprotection, ATP luminescence, 40 h | Potency, µM (titrated, usually from 56.4 µM), hits mostly activators | 0.14% of 230,000 active; further: nearly all actives have a fitted effect of over 45% in size
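Compounds added alongside 100 nM tebufenozide, which induces toxic Q103 huntingtin exon 1-GFP in stable PC12 cells; surviving cells quantified by luminescent ATP measurement. Medium: phenol red-free DMEM, 5% equine and 5% calf serum.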
ERK EGF inh: inhibitors of EGF-stimulated ERK signaling pathway; HEK293-V1b, EGF-stimulated phospho-ERK AlphaScreen; Potency, µM (series often up to 11.5 µM), usual class: inhibitors; 0.41% of 130,000 active; AID 1454; further: nearly all actives have a fitted effect of over 55% in size
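Homogeneous cell-based phospho-ERK assay: HEK293/V1b cells in 1% FBS, compound 30 min then EGF 5 min, AlphaScreen luminescence. Activity normalized between DMSO and 25 nM EGF controls; AC50 from Hill modelling.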
Hits are given with their value; i = inactive; ? = inconclusive; nt = no result shown; ! = repeats disagree; [ ] = another dose, or the depositor's remark. In the library only some 1.2% were active in any assay of this set; here they are far more common. The call rests on the fitted dose curve; in most records, active means well fitted curve in the direction sought with a large enough effect; inconclusive means small, poorly fitted or top-dose-only effect, or another doubt; inactive means no such curve, though single readings can be large; an effect the other way counts as inactive or inconclusive.

SMILES	aGal spleen mod	HTT aggregate	GLA inh pH 4.5	HTT ATP protect	ERK EGF inh
CC[n+]1c(/C=C/C=C/c2ccc(N(C)C)cc2)sc2ccccc21	i	?	i	i[10 µM]	15.8µM
COC[C@@H]1OC(=O)c2coc3c2[C@]1(C)C1=C(C3=O)[C@H]2CCC(=O)[C@]2(C)C[C@@H]1OC(C)=O	nt	nt	nt	i[1.9 µM]	nt
CO[C@@H](COC(N)=O)C1=C(N2CC2)C(=O)C(C)=C(N2CC2)C1=O	nt	5.01µM	nt	i	nt
C=CCN1CC[C@]23c4c5ccc(O)c4O[C@@H]2C(=O)CC[C@@]3(O)[C@H]1C5	nt	nt	nt	i[1.9 µM]	nt
CC(=O)OC[C@]12CCC(C)=C[C@H]1O[C@@H]1[C@H](O)[C@@H](OC(C)=O)[C@@]2(C)[C@]12CO2	i	0.1µM	i	i[10 µM]	i
O=C1C[C@@H]2OCC=C3CN4CC[C@]56c7ccccc7N1[C@H]5[C@@H]2[C@H]3C[C@@H]46	nt	nt	nt	i	nt
Cc1cc(C(=O)CS(=O)(=O)c2ccc(F)cc2)cc(C)c1OC(=O)N(C)C	28.2µM	i	i	i[10 µM]	i
CN1C[C@@H](CNC(=O)OCc2ccccc2)C[C@H]2c3cccc4c3c(cn4C)C[C@@H]21	nt	nt	nt	i[1.9 µM]	nt
COC(C(=O)C(O)C(C)O)C1Cc2cc3cc(OC4CC(OC5CC(O)C(OC)C(C)O5)C(OC(C)=O)C(C)O4)c(C)c(O)c3c(O)c2C(=O)C1OC1CC(OC2CC(OC3CC(C)(O)C(OC(C)=O)C(C)O3)C(O)C(C)O2)C(O)C(C)O1 (stereo not drawn)	nt	0.178µM	nt	i	nt
CC[C@H](CO)NC(=O)[C@@H]1C=C2c3cccc4[nH]cc(c34)C[C@@H]2N(C)C1	nt	nt	nt	i[1.9 µM]	nt
N[C@@H](Cc1cc(O)c(O)cc1O)C(=O)O	nt	nt	nt	i[1.9 µM]	nt
CC(C)=CCCC1(C)C=Cc2c(O)c3c(c(CC=C(C)C)c2O1)OC12C(=CC4CC1C(C)(C)OC2(C/C=C(/C)C(=O)O)C4O)C3=O (stereo not drawn)	i	nt	i	nt	i
CN(C)C(=O)Oc1c(Cl)cc(Cl)c2ccccc12	i	i	i	i	nt
CC(=O)[O][Hg][c]1ccccc1	i	1.58µM	i	i	14.1µM
CC(C)C[C@H](NP(=O)(O)O[C@@H]1O[C@@H](C)[C@@H](O)[C@@H](O)[C@H]1O)C(=O)N[C@@H](Cc1c[nH]c2ccccc12)C(=O)O	nt	nt	nt	i[1.9 µM]	nt
CCCC[N+]1(C)[C@@H]2CC(OC(=O)[C@@H](CO)c3ccccc3)C[C@H]1[C@H]1O[C@H]12 (stereo partly drawn)	nt	nt	nt	i[1.9 µM]	nt
CCCCCCn1c(N)c(C(=O)NCCN2CCOCC2)c2nc3ccccc3nc21	i	31.6µM	i	i[0.074 µM]	nt
CC(=O)[C@@H]1CC[C@@H]2[C@H]3CC[C@H]4C[C@@H](O)CC[C@]4(C)[C@@H]3C(=O)C[C@]21C	nt	nt	nt	i[1.9 µM]	nt
CC(=O)/C=C/c1ccccc1	?	nt	nt	i	nt
NC(=O)c1cc([N+](=O)[O-])cc([N+](=O)[O-])c1	i	i	i	i	i
CC(=O)[C@H]1CC[C@H]2[C@@H]3CCC4=CC(=O)CC[C@]4(C)[C@H]3CC[C@]12C	i	i	i	i[1.9 µM]	14.1µM!
C=C1C(=O)O[C@@H]2C[C@@H](C)[C@@H]3C=CC(=O)[C@@]3(C)[C@@H](O)[C@H]12	?	2.24µM	i	?	?
Clc1cncc(N2CCNCC2)n1	i	nt	i	0.159µM!	i
C[C@@H](Cc1ccc2c(c1)OC(C(=O)O)(C(=O)O)O2)NC[C@H](O)c1cccc(Cl)c1	nt	nt	nt	i[1.9 µM]	nt
COC12C(COC(N)=O)C3=C(C(=O)C(C)=C(N)C3=O)N1CC1C2N1C (stereo not drawn)	i	i[9.22 µM]	i	i[10 µM]	i
SMILES	aGal spleen mod	HTT aggregate	GLA inh pH 4.5	HTT ATP protect	ERK EGF inh
COc1cc2c(cc1OC)-c1c(O)c(OC)cc3c1[C@@H](C2)N(C)CC3	nt	nt	nt	i	nt
C#CCN[C@@H](C)Cc1ccccc1	nt	nt	nt	i[1.9 µM]	nt
O=[N+]([O-])c1ccc(N2CCCC2)c2ccncc12	i	22.4µM	i	i	i
CC(C)[C@H]1C(=O)N2CCC[C@@H]2[C@]2(O)O[C@@](NC(=O)[C@H]3C=C4c5cccc6[nH]cc(c56)C[C@H]4N(C)C3)(C(C)C)C(=O)N12	nt	nt	nt	i	nt
C=C(C=O)CC1CC(O)[C@]2(C)OC3CC4OC5C[C@]6(C)O[C@]7(C)CCC8OC9C[C@]%10(C)OC%11C(C)=CC(=O)OC%11CC%10OC9C[C@@H](C)C8OC7CC6O[C@]5(C)CC5OC5C4OC3CC2O1 (stereo partly drawn)	i	i[9.22 µM]	i	i[10 µM]	35.5µM
O=[N+]([O-])c1c(Cl)c(Cl)c(Cl)c(Cl)c1Cl	i	nt	nt	i	nt
Nc1cc(Cl)c2nonc2c1[N+](=O)[O-]	i	4.47µM	i	i[10 µM]	i
CC(C)(C)c1cc([N+](=O)[O-])cc(C(C)(C)C)c1O	i	7.94µM	i	i	i
NC(=O)CN1C[C@@H](O)CC1=O	nt	nt	nt	i[1.9 µM]	nt
CN(C)c1ccc(/C=C/C=C/c2sc3ccccc3[n+]2C)cc1	i	?	i	i[10 µM]	?
Clc1ccc(N2CCNCC2)nn1	i	i	i	i	i
CC(C)=CCCC1(C)C=Cc2c(O)c3c(c(CC=C(C)C)c2O1)OC12C(=CC4CC1C(C)(C)OC2(C/C=C(/C)C(=O)O)C4=O)C3=O (stereo not drawn)	i	nt	i	i	15.8µM
Oc1ccc2c3c1O[C@@H]1c4[nH]c5c(c4C[C@@]4(O)[C@@H](C2)N(CC2CC2)CC[C@]314)C[C@]1(O)[C@@H]2Cc3ccc(O)c4c3[C@@]1(CCN2CC1CC1)[C@H]5O4	nt	nt	nt	i[1.9 µM]	nt
CC(=O)Nc1ccc(S(=O)(=O)N(C)CCOCc2ccccc2)cc1	i	11.2µM	i	i	nt
C[C@@]12CC[C@H]3[C@@H](CC[C@@H]4C[C@H](O)CC[C@]43C)[C@H]1CC[C@H]2O	nt	nt	nt	i[1.9 µM]	nt
CCCCOCCCn1c(N)c(C(=O)OCCOC)c2nc3ccccc3nc21	i	12.6µM	i	i	nt
C[C@@]12CC[C@H]3[C@@H](CCC4=C(O)C(=O)CC[C@]43C)[C@H]1CCC2=O	nt	nt	nt	i[1.9 µM]	nt
Cc1occc1C(=O)Nc1nnc(C(F)(F)F)s1	i	35.5µM	i	i	nt
C[C@@H]1OC=C2[C@@H](O)[C@H]3O[C@H]3C(=O)[C@@]23[C@H]1[C@H]1C2=C([C@@H](O)[C@H]4O[C@@H]4C2=O)[C@@H]3O[C@@H]1C	i[17.5 µM]	nt	nt	5.62µM	nt
COc1ccc2c3c([nH]c2c1)C(C)=NCC3	?	15.8µM	i	i	?
CCCCn1c(N)c(C(=O)OCCOC)c2nc3ccccc3nc21	?	i[9.22 µM]	?	i[10 µM]	i
c1ccc2c(CN3CCCCCCC3)c[nH]c2c1	i	12.6µM	i	i	nt
c1ccc2c(CNC3CCCCC3)c[nH]c2c1	i	11.2µM	i	i	nt
CC[n+]1c(-c2ccccc2)c2cc(N)ccc2c2ccc(N)cc21	?	14.1µM	i	i	i
CC[C@H](CO)NC(=O)[C@H]1C=C2c3cccc4[nH]cc(c34)C[C@H]2N(C)C1	nt	nt	nt	i	nt
CC[n+]1c(/C=C/N(C)c2ccccc2)sc2ccc(Cl)cc21	i	12.6µM	i	i	nt
CN1[C@@H]2CC[C@H]1CC(O[C@@H](c1ccccc1)c1ccccc1N)C2 (stereo partly drawn)	nt	nt	nt	i[1.9 µM]	nt
